The results in this text go back to PubChem BioAssay (Tox21).

Molecules are shown by their SMILES. “And” between values parts separate entries of the source, which are not always exact repeats. Identical values can stand only once. Inconclusive results are not listed. Some structures have more than one record in an assay (separate samples or runs), and their calls can disagree. The source made the active and inactive calls. Unless noted, the call rests on the fitted dose curve; in most records, active means well fitted curve in the direction sought with a large enough effect in the repeat runs; inconclusive means weak or mixed curves; inactive means no such curve, though single readings can be large; an effect the other way counts as inactive or inconclusive.

Experiment [1] in a line: qHTS assay to identify aromatase inhibitors - cell viability counter screen (AID 743084;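 further: cells stimulated with testosterone during compound exposure; nearly all actives have a fitted effect of over 55% in size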; further: potency means the concentration at half of the fitted maximal effect). (Quantitative high-throughput screening tests each substance at several concentrations.)
The target of experiment [2] is Aryl hydrocarbon receptor (Homo sapiens) (UniProt P35869). Briefly: qHTS assay to identify small molecule that activate the aryl hydrocarbon receptor (AhR) signaling pathway (AID 743085). Further: nearly all actives have a fitted effect of over 15% in size. Further: potency means the concentration at half of the fitted maximal effect.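 On activation: HG2L7.5c1 human HepG2 liver cells with stably integrated DRE-driven firefly reporter; series mostly up to about 70 µM.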 In a few lines:
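A multiplexed format paired cell viability (CellTiter-Fluor fluorescence) with AhR-dependent luciferase output (ONE-Glo luminescence) in the same wells of HepG2 DRE-luc cells after 24 h compound exposure at 37C.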

A short description of experiment [3]: qHTS assay to identify small molecule that activate the aryl hydrocarbon receptor (AhR) signaling pathway - cell viability counter screen (AID 743086).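 Further: HepG2 liver cells carrying the AhR DRE luciferase reporter; series mostly up to about 70 µM; nearly all actives have a fitted effect of over 45% in size.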 In a few lines:
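HepG2-AhR-luc (HG2L7.5c1) cells, 4000/well, treated 24 h at 37 C with compound; viability measured as CellTiter-Fluor fluorescence after 30 min in the same wells as the luciferase read.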

Experiment [4] has as its target Peroxisome proliferator-activated receptor gamma (Homo sapiens) (UniProt P37231). Briefly: qHTS assay to identify small molecule agonists of the peroxisome proliferator-activated receptor gamma (PPARg) signaling pathway (AID 743094; active means well fitted activation curve with a large enough effect in the signal ratio in the repeat runs, not every such curve was filed as active; the % refers to the signal ratio). An outline of the steps: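 GeneBLAzer PPARg UAS-bla HEK293H cells were plated, rested 5 h, then exposed to compounds for 17 h at 37C. Beta-lactamase activity was read by LiveBLAzer B/G FRET substrate fluorescence after 1 h at room temperature.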

Experiment [5] has the same target. Description: qHTS assay to identify small molecule antagonists of the peroxisome proliferator-activated receptor gamma (PPARg) signaling pathway (AID 743191; calls by dose curve; further: series mostly up to about 63 µM; nearly all actives have a fitted effect of over 30% in size). An outline of the steps:
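GeneBLAzer PPARg UAS-bla HEK293H cells, 5 h post-plating, exposed to compounds 17 h at 37C. LiveBLAzer B/G FRET substrate added for 1 h at room temperature; beta-lactamase reporter read by fluorescence intensity.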

Experiment [6] in a line: qHTS assay for small molecule agonists of the antioxidant response element (ARE) signaling pathway - cell viability counter screen (AID 743203; calls by dose curve; further: nearly all actives have a fitted effect of over 55% in size). In a few lines: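 ARE-bla HepG2 cells were plated, rested 5 h at 37C/5% CO2, then exposed to compounds in DMSO for 16 h. Viability was read as CellTiter-Glo luminescence after 30 min at room temperature, in the same wells as the ARE screen.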

A short description of experiment [7]: qHTS assay for small molecule activators of the heat shock response signaling pathway - cell viability counter screen (AID 743209). Further: nearly all actives have a fitted effect of over 50% in size. An outline of the steps:
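HSE-bla HeLa cells plated overnight, then exposed to Tox21 compounds (23 nL in DMSO) for 5 h at 37 C. After the bla reporter read, CellTiter-Glo was added in the same wells and luminescence read after 30 min at room temperature.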

Experiment [8] in a line: qHTS assay for small molecule activators of the heat shock response signaling pathway (AID 743210; active means well fitted activation curve with a large enough effect in the signal ratio in the repeat runs, with a control signal flat, not every such curve was filed as active; the % refers to the signal ratio; further: potency means the concentration at half of the fitted maximal effect;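 on activation: HeLa cells with beta-lactamase reporter driven by heat shock elements; series mostly up to about 63 µM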). An outline of the steps:
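Quantitative high-throughput format using an engineered HeLa line in which heat shock response elements drive beta-lactamase; after 5 h with compound, cells received a B/G FRET substrate and fluorescence was read.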

Experiment [9] can be described thus: qHTS assay to identify small molecule antagonists of the peroxisome proliferator-activated receptor gamma (PPARg) signaling pathway - cell viability counter screen (AID 743194). Further: nearly all actives have a fitted effect of over 55% in size. The settings on record: Potency: co-treated with 50 nM rosiglitazone. An outline of the steps: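 Cytotoxicity counter screen in PPARg-bla HEK293H cells, same wells as reporter assay. Compounds plus 50 nM rosiglitazone (final) for 17 h at 37 C, then viability read by CellTiter-Glo luminescence.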

A short description of experiment [10]: qHTS assay for small molecule agonists of the antioxidant response element (ARE) signaling pathway (AID 743202; active means well fitted activation curve with a large enough effect in the signal ratio in the repeat runs, not every such curve was filed as active; the % refers to the signal ratio; further: potency means the concentration at half of the fitted maximal effect). In a few lines: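 Agonist mode reporter screen: HepG2 cells with ARE-controlled beta-lactamase are incubated with test compounds for 16 h at 37 C, and beta-lactamase activity is measured as fluorescence of cleaved B/G FRET substrate.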

Chain of Peroxisome proliferator-activated receptor gamma (Homo sapiens) (P37231 whole entry, looked up): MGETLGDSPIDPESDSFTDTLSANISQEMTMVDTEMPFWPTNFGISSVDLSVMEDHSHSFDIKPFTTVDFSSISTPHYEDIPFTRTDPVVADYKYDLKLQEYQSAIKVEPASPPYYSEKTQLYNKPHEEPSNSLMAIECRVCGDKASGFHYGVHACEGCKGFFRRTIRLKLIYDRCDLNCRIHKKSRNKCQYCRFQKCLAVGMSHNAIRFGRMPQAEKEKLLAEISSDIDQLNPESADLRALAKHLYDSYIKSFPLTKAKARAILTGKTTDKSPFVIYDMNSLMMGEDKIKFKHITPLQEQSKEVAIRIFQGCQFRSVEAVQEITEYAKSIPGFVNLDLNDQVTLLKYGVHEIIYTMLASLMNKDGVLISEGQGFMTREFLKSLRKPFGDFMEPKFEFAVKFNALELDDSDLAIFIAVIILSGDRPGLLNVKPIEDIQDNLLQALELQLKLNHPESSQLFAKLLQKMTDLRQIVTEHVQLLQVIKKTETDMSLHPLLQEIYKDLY
Chain of Aryl hydrocarbon receptor (Homo sapiens) (P35869 whole entry, looked up): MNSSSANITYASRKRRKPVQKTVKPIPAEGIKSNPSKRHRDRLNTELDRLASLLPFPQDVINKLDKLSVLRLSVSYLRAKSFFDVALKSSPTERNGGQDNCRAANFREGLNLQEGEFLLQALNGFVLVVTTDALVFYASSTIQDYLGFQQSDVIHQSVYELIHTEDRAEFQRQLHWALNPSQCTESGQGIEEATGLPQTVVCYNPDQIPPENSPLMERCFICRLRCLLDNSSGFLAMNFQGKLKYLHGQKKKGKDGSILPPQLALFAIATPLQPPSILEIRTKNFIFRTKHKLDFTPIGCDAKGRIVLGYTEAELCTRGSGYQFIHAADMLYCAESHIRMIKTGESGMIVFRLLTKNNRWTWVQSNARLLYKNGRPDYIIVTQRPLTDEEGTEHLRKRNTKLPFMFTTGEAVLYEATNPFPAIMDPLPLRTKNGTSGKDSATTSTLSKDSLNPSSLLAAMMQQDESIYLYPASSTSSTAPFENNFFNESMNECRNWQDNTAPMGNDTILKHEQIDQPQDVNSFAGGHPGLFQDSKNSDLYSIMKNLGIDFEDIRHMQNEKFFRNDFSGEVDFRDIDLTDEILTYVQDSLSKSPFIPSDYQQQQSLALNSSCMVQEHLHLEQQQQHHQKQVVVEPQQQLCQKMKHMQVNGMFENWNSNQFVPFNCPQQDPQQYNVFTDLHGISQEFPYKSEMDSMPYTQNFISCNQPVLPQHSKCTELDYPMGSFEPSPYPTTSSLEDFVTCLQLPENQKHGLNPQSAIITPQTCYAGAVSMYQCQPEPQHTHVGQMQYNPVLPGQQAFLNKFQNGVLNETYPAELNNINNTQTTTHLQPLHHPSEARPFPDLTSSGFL

`N#CC(C#N)=Cc1ccc(O)c(O)c1`: the Potency entry in [1], in experiment [2], in [3], in experiment [4], in experiment [5] and in experiment [6] was “inactive” each time. The Potency entry in experiment [7] and in experiment [8] was “inactive” in each case.
For the compound `OC[P+](CO)(CO)CO`, the Potency is 61.8 µM (active) and inactive in experiment [1]; 12.3 µM (active) and 8.63 µM (active) in [10]. Besides, the Potency result in [2], in experiment [3], in experiment [4], in [9], in experiment [6] and in experiment [7] was “inactive” in each case. In [8], the Potency result was “inactive”.
Consider `CC(C)OC(=O)Cc1ccccc1`, for which the Potency result in experiment [1], in [2], in experiment [3], in experiment [4], in experiment [9] and in experiment [10] was “inactive” throughout. The Potency entry in experiment [6], in experiment [7] and in [8] was “inactive” each time.
On to `CCCBr`, for which the Potency result in experiment [1], in experiment [2], in experiment [3], in experiment [4], in experiment [9] and in experiment [10] was “inactive” in each case. Besides, the Potency result in experiment [6], in experiment [7] and in experiment [8] was “inactive” each time.
Take `CCOP(=S)(OCC)SCSc1cc(Cl)ccc1Cl`: the Potency entry in experiment [1], in experiment [2], in experiment [3], in experiment [4], in [9] and in experiment [10] was “inactive” each time. In addition, the Potency entry in experiment [6], in experiment [7] and in [8] was “inactive” in each case.
Regarding `c1ccc2c(c1)sc1ccccc12`, the Potency result in experiment [1], in experiment [2], in [3], in experiment [4], in [5] and in experiment [6] was “inactive” throughout. In addition, the Potency entry in experiment [7] is “inactive”.
Consider `CCCCC1C(=O)NC(=O)N(C2CCCCC2)C1=O` (configuration not stated), for which the Potency result in experiment [1], in [2], in [3], in experiment [4], in experiment [9] and in experiment [10] was “inactive” each time. Further, the Potency entry in experiment [6], in experiment [7] and in [8] was “inactive” in each case.
`O=[N+]([O-])c1cc(Cl)c(Cl)cc1Cl`: the Potency result in experiment [1], in experiment [2], in experiment [3], in experiment [4], in experiment [9] and in experiment [6] was “inactive” in each case. The Potency entry in experiment [7] and in experiment [8] was “inactive” each time.
For `CC1(C)CC(=O)CC(C)(C)N1[O]`, the Potency result in experiment [1], in experiment [2], in experiment [3], in [4], in [9] and in experiment [10] was “inactive” each time. The Potency entry in [6] and in [7] was “inactive” in each case.
Consider `Nc1c(Br)cc(Br)c2c1C(=O)c1ccccc1C2=O`, for which the Potency result in experiment [1], in experiment [3], in experiment [4], in experiment [9], in experiment [6] and in experiment [7] was “inactive” throughout. Further, the Potency entry in experiment [8] was “inactive”. The Potency in experiment [2] was 7.25 µM (active).
For the compound `c1ccc2sc(SNC3CCCCC3)nc2c1`, the Potency entry in [1], in [3], in experiment [4], in experiment [9], in experiment [6] and in experiment [7] was “inactive” throughout. In addition, the Potency in experiment [2] was 23.7 µM (active) and 34 µM (active) and 30.6 µM (active); in experiment [10], 9.69 µM (active); in [8], 13.3 µM (active).
With `C=CCSSCC=C`, the Potency entry in [1], in experiment [2], in experiment [3], in experiment [4], in experiment [5] and in experiment [10] was “inactive” in each case. Besides, the Potency result in [6], in experiment [7] and in experiment [8] was “inactive” throughout.
Turning to `COC(=O)Cc1ccccc1`, the Potency entry in experiment [1], in experiment [2], in experiment [3], in experiment [4], in [10] and in experiment [6] was “inactive” in each case. In addition, the Potency result in experiment [7] and in [8] was “inactive” throughout.
Regarding `O=C(Cc1ccccc1)OCCc1ccccc1`, the Potency entry in [1], in experiment [2], in [3], in experiment [4], in experiment [9] and in experiment [10] was “inactive” in each case. For the same compound, the Potency entry in experiment [6] and in experiment [7] was “inactive” in each case.
Regarding `C=C(C)C(=O)OCCCCOC(=O)C(=C)C`, the Potency result in experiment [1], in experiment [2], in experiment [3], in experiment [4], in [9] and in experiment [10] was “inactive” each time. The Potency entry in experiment [6] and in [7] was “inactive” each time.
For `O=C(O)COc1cc(Cl)c(Cl)cc1Cl`, the Potency result in experiment [1], in experiment [2], in experiment [3], in experiment [4], in [9] and in experiment [6] was “inactive” each time. Also, the Potency entry in experiment [7] and in experiment [8] was “inactive” each time.
`C=CC(C)(CCC=C(C)C)OC(=O)c1ccccc1N` (configuration not stated): the Potency result in experiment [1], in experiment [2], in experiment [3], in [9], in experiment [10] and in experiment [6] was “inactive” throughout. For the same compound, the Potency entry in experiment [7] and in experiment [8] was “inactive” throughout.
Take `O=C(O)C(O)C(O)C(=O)O` (configuration not stated): the Potency result in experiment [1], in experiment [2], in [3], in experiment [9], in experiment [10] and in experiment [6] was “inactive” in each case. Besides, the Potency entry in experiment [7] is “inactive”.
For `CC(C)(C)c1ccc(CCOc2ncnc3ccccc23)cc1`, the Potency entry in [1], in experiment [2], in experiment [3], in experiment [9], in experiment [10] and in [6] was “inactive” throughout. Besides, the Potency entry in [7] and in [8] was “inactive” in each case.
